Where “and” joins values, the source holds several entries; their conditions need not be identical. Equal entries are not always repeated. Inconclusive results are not listed. More than one record can exist for a structure, and the calls need not agree. Calls of active or inactive are those of the source. Calls come from the whole dose curve; as a rule, active = well fitted curve in the direction sought with a large enough effect in the repeat runs; inconclusive = weak or mixed curves; inactive = no such curve, though single readings can be large; an effect the other way counts as inactive or inconclusive.

For test [1], the target named is Cytochrome P450 2D6 (Homo sapiens) (UniProt P10635). Nature of the test: Cytochrome P450 Family 2 Subfamily D Member 6 (CYP2D6) small molecule antagonists: luciferase reporter qHTS assay (AID 1671196). For activity change, negative = inhibition: series mostly up to about 120 µM. Note: nearly all actives have a fitted effect of over 50% in size. Note: potency is the fitted concentration of half-maximal effect. The method in brief:
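CYP2D6 enzyme–substrate mix was held with compound for 10 min at room temperature, then NADPH regeneration solution was added and the reaction ran 1 h at room temperature. Luciferin product was detected by luminescence after 20 min with detection reagent.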

Test [2] deals with Cytochrome P450 2C19 (Homo sapiens) (UniProt P33261). Description: Cytochrome P450 Family 2 Subfamily C Member 19 (CYP2C19) small molecule antagonists: luciferase reporter qHTS assay (AID 1671197). For activity change, negative = inhibition: series mostly up to about 120 µM. Note: nearly all actives have a fitted effect of over 65% in size. Note: potency is the fitted concentration of half-maximal effect. In outline:
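Enzyme-substrate mix with proluciferin substrate (P450-Glo CYP2C19 system) preincubated with compounds 10 min at room temperature; NADPH regeneration solution added, 37C for 1 h; detection reagent stops reaction, luminescence read after 20 min. Ketoconazole positive control.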

Test [3] has as its target Cytochrome P450 2C9 (Homo sapiens) (UniProt P11712). Nature of the test: Cytochrome P450 Family 2 Subfamily C Member 9 (CYP2C9) small molecule antagonists: luciferase reporter qHTS assay (AID 1671198). For activity change, negative = inhibition: series mostly up to about 120 µM. Note: nearly all actives have a fitted effect of over 50% in size. Note: potency is the fitted concentration of half-maximal effect. The method in brief: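 CYP2C9 activity was measured with a P450-Glo proluciferin substrate. Enzyme–substrate mix was held with compound for 10 min at room temperature, then NADPH regeneration solution was added for 1 h at 37C. Luciferin product was read as luminescence.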

Test [4] deals with Cytochrome P450 1A2 (Homo sapiens) (UniProt P05177). Description: Cytochrome P450 Family 1 Subfamily A Member 2 (CYP1A2) small molecule antagonists: luciferase reporter qHTS assay (AID 1671199). For activity change, negative = inhibition: series mostly up to about 120 µM. Note: nearly all actives have a fitted effect of over 50% in size. Note: potency is the fitted concentration of half-maximal effect. The method in brief: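 Human CYP1A2 activity measured with a P450-Glo proluciferin substrate; compounds in DMSO preincubated 10 min at room temperature with enzyme-substrate mix, then NADPH regeneration system added for 1 h. Luciferin detection reagent, 20 min, luminescence read.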

In test [5] the target is Voltage-gated inwardly rectifying potassium channel KCNH2 (Homo sapiens) (UniProt Q12809). Nature of the test: Human Ether-a-go-go-Related Gene (hERG) channel small molecule antagonists: fluorescence cell-based qHTS assay (AID 1671200).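 For activity change, negative = inhibition: hERG-expressing U2OS cells given a thallium stimulus after FluxOR II dye loading; series mostly up to about 77 µM.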 Note: nearly all actives have a fitted effect of over 50% in size. Note: potency is the fitted concentration of half-maximal effect. The method in brief: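 hERG-U2OS cells plated overnight at 37 C, loaded with FluxOR II dye 1 h at RT in dark; after 10 min, thallium stimulus added. Fluorescence (480/540 nm) read kinetically for 2 min at 1 s intervals.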

The target of test [6] is Cytochrome P450 3A4 (Homo sapiens) (UniProt P08684). Nature of the test: Cytochrome P450 Family 3 Subfamily A Member 4 (CYP3A4) small molecule antagonists: luciferase reporter qHTS assay (AID 1671201). In outline:
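P450-Glo CYP3A4 luminescent assay: compounds preincubated 10 min at room temperature with enzyme and proluciferin substrate, NADPH regeneration added, 1 h room-temperature reaction, stopped with luciferin detection reagent; luminescence read after 20 min. Ketoconazole positive control.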
% is set by controls: 0 for no effect and ±100 for the full control effect.

Sequence of Cytochrome P450 1A2 (Homo sapiens) (P05177 whole entry, looked up): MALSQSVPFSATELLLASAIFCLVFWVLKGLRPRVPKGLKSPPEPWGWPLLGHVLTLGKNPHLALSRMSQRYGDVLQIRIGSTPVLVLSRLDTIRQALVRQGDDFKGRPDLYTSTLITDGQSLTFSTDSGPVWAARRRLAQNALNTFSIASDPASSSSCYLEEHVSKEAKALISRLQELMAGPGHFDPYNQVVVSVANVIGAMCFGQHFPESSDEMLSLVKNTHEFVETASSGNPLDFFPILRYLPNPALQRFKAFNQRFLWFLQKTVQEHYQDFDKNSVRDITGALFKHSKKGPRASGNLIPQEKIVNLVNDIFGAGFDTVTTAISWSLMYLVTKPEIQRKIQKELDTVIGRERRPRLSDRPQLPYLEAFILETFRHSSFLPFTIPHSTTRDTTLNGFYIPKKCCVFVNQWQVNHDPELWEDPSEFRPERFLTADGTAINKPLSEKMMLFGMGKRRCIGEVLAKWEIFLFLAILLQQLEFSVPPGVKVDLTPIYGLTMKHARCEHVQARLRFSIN
Sequence of Voltage-gated inwardly rectifying potassium channel KCNH2 (Homo sapiens) (Q12809 whole entry, looked up): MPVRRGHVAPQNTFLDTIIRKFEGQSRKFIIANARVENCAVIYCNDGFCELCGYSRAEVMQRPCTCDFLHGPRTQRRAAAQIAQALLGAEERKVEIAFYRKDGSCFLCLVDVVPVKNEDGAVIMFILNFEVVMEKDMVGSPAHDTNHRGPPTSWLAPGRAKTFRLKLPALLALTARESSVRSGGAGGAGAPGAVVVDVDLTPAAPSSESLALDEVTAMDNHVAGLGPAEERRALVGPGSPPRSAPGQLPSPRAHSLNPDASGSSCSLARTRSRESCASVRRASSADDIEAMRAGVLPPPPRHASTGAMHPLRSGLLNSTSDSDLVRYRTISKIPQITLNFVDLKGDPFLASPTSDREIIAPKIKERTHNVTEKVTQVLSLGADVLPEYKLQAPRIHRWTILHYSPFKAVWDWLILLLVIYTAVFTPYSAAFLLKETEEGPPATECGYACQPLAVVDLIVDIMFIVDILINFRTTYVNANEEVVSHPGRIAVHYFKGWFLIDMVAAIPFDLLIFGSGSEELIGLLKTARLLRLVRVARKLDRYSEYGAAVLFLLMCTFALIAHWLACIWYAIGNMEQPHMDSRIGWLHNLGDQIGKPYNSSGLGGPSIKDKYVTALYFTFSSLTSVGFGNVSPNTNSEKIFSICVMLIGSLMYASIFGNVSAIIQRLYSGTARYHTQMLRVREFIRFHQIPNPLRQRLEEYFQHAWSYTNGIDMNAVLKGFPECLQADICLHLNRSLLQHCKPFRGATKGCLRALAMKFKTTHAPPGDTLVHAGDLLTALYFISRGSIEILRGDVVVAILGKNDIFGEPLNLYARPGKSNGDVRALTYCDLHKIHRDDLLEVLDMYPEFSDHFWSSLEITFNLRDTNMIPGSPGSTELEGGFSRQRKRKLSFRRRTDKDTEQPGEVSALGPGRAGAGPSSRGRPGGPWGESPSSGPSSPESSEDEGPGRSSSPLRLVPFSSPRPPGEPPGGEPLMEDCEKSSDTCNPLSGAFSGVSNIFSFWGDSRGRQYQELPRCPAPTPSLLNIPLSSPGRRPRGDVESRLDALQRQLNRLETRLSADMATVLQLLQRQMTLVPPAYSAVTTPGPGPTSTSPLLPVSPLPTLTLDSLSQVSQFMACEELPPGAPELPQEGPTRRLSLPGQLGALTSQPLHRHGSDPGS
Sequence of Cytochrome P450 2C19 (Homo sapiens) (P33261 whole entry, looked up): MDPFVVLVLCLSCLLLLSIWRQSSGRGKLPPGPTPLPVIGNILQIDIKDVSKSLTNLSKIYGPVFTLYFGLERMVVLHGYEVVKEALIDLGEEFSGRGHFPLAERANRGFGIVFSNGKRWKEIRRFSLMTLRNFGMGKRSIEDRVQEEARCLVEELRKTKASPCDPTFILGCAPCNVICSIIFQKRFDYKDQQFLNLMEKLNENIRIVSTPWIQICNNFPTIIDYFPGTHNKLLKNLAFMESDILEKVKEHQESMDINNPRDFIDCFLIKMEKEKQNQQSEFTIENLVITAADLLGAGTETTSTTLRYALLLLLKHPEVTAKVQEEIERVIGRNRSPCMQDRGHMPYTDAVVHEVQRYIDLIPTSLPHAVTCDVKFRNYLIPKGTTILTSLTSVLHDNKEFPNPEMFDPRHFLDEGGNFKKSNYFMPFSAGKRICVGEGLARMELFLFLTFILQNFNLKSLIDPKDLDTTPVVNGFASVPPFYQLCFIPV
Sequence of Cytochrome P450 2C9 (Homo sapiens) (P11712 whole entry, looked up): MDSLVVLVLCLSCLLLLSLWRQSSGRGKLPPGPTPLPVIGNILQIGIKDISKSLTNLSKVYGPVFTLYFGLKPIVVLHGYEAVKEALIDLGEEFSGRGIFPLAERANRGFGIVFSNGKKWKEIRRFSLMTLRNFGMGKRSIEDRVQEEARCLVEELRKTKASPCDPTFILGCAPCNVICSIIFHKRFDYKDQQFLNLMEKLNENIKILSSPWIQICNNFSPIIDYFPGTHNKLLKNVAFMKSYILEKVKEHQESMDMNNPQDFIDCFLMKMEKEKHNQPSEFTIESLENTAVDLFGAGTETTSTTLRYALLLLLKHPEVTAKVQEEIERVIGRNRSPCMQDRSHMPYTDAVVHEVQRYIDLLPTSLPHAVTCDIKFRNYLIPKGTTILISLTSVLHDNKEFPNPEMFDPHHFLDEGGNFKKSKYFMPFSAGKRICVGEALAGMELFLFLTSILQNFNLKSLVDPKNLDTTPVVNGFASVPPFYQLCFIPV
Sequence of Cytochrome P450 2D6 (Homo sapiens) (P10635 whole entry, looked up): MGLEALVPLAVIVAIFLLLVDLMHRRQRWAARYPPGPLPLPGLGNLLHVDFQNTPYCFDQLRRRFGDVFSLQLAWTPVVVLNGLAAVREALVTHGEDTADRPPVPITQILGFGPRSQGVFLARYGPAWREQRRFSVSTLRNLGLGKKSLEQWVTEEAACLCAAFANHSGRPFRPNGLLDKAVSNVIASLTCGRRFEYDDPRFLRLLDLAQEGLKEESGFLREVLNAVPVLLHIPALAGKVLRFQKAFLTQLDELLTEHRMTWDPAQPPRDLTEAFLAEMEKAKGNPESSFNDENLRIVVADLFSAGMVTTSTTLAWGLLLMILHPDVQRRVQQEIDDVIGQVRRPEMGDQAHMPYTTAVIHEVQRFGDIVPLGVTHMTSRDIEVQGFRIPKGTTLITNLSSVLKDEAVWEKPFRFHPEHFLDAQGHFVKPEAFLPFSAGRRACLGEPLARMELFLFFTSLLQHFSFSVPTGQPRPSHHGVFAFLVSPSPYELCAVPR
Sequence of Cytochrome P450 3A4 (Homo sapiens) (P08684 whole entry, looked up): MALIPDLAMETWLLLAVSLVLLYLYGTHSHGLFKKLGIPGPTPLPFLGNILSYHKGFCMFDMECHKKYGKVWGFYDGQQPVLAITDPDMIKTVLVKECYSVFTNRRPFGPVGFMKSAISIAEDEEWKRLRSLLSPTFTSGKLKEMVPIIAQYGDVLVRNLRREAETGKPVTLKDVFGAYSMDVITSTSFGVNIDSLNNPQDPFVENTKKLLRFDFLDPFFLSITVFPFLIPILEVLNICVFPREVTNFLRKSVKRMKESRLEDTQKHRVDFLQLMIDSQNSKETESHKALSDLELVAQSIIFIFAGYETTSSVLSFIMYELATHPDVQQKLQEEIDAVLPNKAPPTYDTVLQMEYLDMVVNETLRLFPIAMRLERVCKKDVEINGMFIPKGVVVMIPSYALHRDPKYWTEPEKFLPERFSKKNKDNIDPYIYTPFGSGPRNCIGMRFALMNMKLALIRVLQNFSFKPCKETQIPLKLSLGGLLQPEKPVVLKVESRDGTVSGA

`CCOC(C)(C)C`: the Potency entry in test [1], in test [2], in test [3], in test [4], in test [5] and in test [6] was “inactive” throughout.
Turning to `O=C[C@H](O)[C@@H](O)[C@H](O)[C@H](O)CO`, the Potency result in test [1], in test [2], in test [3], in test [4], in test [5] and in test [6] was “inactive” throughout.
With `ClC(Cl)(Br)Br`, the Potency in test [1] is 39.2 µM (active). Also, the Potency result in test [2], in test [3], in test [4], in test [5] and in test [6] was “inactive” throughout.
Consider `CC(C)(O)C#CC(C)(C)O`, for which the Potency result in test [1], in test [2], in test [3], in test [4], in test [5] and in test [6] was “inactive” in each case.
Consider `CC(C)(CC(=O)O)C(=O)O`, for which the Potency result in test [1], in test [3], in test [5] and in test [6] was “inactive” each time. Besides, the Potency is 70.3 µM (active) in test [2] and 12.5 µM (active) in test [4].
In the case of `CN1CCCC1`, the Potency result in test [1], in test [2], in test [3], in test [4], in test [5] and in test [6] was “inactive” each time.
Regarding `CN1CCN(c2cc3c(cc2F)c(=O)c(C(=O)O)cn3-c2ccc(F)cc2)CC1`, the Potency entry in test [1], in test [2], in test [3], in test [4] and in test [6] was “inactive” in each case.
With `NC(=O)COCCN1CCN(C(c2ccccc2)c2ccc(Cl)cc2)CC1` (stereo not given), the Potency result in test [1], in test [2], in test [3], in test [4] and in test [6] was “inactive” throughout.
Consider `CCCCOCCOCCOCCCC`, for which the Potency result in test [1], in test [2], in test [3], in test [4], in test [5] and in test [6] was “inactive” each time.
For the compound `FC1(F)C(F)(F)C(F)(F)C2(F)C(F)(F)C(F)(F)C(F)(F)C(F)(F)C2(F)C1(F)F` (stereo not given), the Potency result in test [1], in test [2], in test [3], in test [4] and in test [6] was “inactive” throughout.
For the compound `NC(=O)Nc1ccccc1`, the Potency result in test [1], in test [2], in test [3], in test [4], in test [5] and in test [6] was “inactive” each time.
For `CCCCCCCCCCCC`, the Potency entry in test [1], in test [2], in test [3], in test [4] and in test [6] was “inactive” throughout.
As for `COC(=O)CC(C)=O`, the Potency result in test [1], in test [2], in test [3], in test [4], in test [5] and in test [6] was “inactive” each time.
As to `CCc1nccnc1CC`, the activity change, negative = inhibition in test [1] was -14% [at 23.6 µM] (inactive); in test [3] it was 2.92% [at 23.6 µM] (inactive); in test [6], 8.66% [at 23.6 µM] (inactive). Also, the Potency entry in test [2] and in test [4] was “inactive” throughout.
Consider `C[N+](C)(C)CCCCCC[N+](C)(C)C`, for which the Potency entry in test [1], in test [2], in test [3], in test [4], in test [5] and in test [6] was “inactive” in each case.
Consider `C[C@H](NC(CCc1ccccc1)C(=O)O)C(=O)N1CCC[C@H]1C(=O)O` (stereo not given in full), for which the Potency entry in test [1], in test [2], in test [3], in test [4] and in test [6] was “inactive” in each case.
On to `NC(=O)c1cn(Cc2c(F)cccc2F)nn1`, for which the Potency result in test [1], in test [2], in test [3], in test [4] and in test [6] was “inactive” throughout.
As to `C[C@H]1C[C@@H](O)CC(C)(C)C1`, the Potency result in test [1], in test [2], in test [3], in test [4], in test [5] and in test [6] was “inactive” in each case.
On to `O=C(O)CN(CCOCCOCCN(CC(=O)O)CC(=O)O)CC(=O)O`, for which the activity change, negative = inhibition in test [1] is -9.59% [at 0.435 µM] (inactive); in test [2], -11.6% [at 0.435 µM] (inactive); in test [3] it was 4.56% [at 0.435 µM] (inactive); in test [4], -6.73% [at 0.435 µM] (inactive); in test [5] it was 0.825% [at 0.29 µM] (inactive); in test [6] it was 0.649% [at 0.435 µM] (inactive).
Regarding `NS(=O)(=O)c1cc(C(=O)O)cc(N2CCCC2)c1Oc1ccccc1`, the Potency entry in test [1], in test [2], in test [3], in test [4], in test [5] and in test [6] was “inactive” each time.
Regarding `CCCN(CCC)CCc1cccc2c1CC(=O)N2`, in test [1], the Potency was 0.977 µM (active). The Potency entry in test [2], in test [3], in test [4] and in test [6] was “inactive” in each case.
Regarding `Cc1cc2c(cc1S(N)(=O)=O)S(=O)(=O)CCC2`, the Potency entry in test [1], in test [2], in test [3], in test [4], in test [5] and in test [6] was “inactive” each time.
With `N=c1nc(N2CCCCC2)cc(N)n1O`, in test [1], the Potency is 21.9 µM (active). For the same compound, the Potency result in test [2], in test [3], in test [4], in test [5] and in test [6] was “inactive” each time.
For the compound `CCCCCSCCCCC`, the Potency entry in test [1], in test [2], in test [3], in test [4], in test [5] and in test [6] was “inactive” each time.
For the compound `NCCCNCCSP(=O)(O)O`, the activity change, negative = inhibition in test [1] is -0.545% [at 10.5 µM] (inactive); in test [2], -2.49% [at 10.5 µM] (inactive); in test [3], 10.3% [at 10.5 µM] (inactive); in test [4] it was -21.8% [at 10.5 µM] (inactive); in test [5] it was -1.01% [at 6.97 µM] (inactive); in test [6] it was 5.88% [at 10.5 µM] (inactive).
As for `COC(=O)c1c(Cl)c(Cl)c(C(=O)OC)c(Cl)c1Cl`, the Potency entry was “inactive and 31.7 µM (active)” in test [1]; 28.3 µM (active) and 15.9 µM (active) in test [2]; 317 nM (active) and 154 nM (active) in test [4]. The Potency result in test [3] and in test [6] was “inactive” each time.
As for `C1OCOCO1`, the Potency entry in test [1], in test [2], in test [3], in test [4] and in test [6] was “inactive” each time.
Consider `OCCCC1CCCCC1`, for which the Potency entry in test [1], in test [2], in test [3], in test [4], in test [5] and in test [6] was “inactive” in each case.
As to `C1CN(CCOCCN2CCOCC2)CCO1`, the Potency entry in test [1], in test [2], in test [3], in test [4] and in test [6] was “inactive” in each case.
As to `CCO/C([O-])=N/c1c[n+](N2CCOCC2)no1`, the Potency entry in test [1], in test [2], in test [3], in test [4] and in test [6] was “inactive” each time.
As for `CC1(C)CO[C@@H](CC(=O)O)CN1`, the Potency result in test [1], in test [2], in test [3], in test [4], in test [5] and in test [6] was “inactive” throughout.
As to `Nc1cc(=O)[nH]c(N)n1`, the Potency entry in test [1], in test [2], in test [3], in test [4] and in test [6] was “inactive” throughout.
For the compound `O=C(CCCN1CCN(c2ccccn2)CC1)c1ccc(F)cc1`, the Potency in test [1] is 11 µM (active); in test [2], 34.7 µM (active); in test [3], 7.76 µM (active); in test [5], 6.74 µM (active). Moreover, the Potency entry in test [4] and in test [6] was “inactive” throughout.
